In PubChem BioAssay:
The source made the active and inactive calls.

How the values were obtained:
[1] = tested on: XIP peptide (Xip251-270) binding; experiment: XIP fragment 251-270 binding compounds – biochemical, small-molecule microarray, fluorescence 635/667 nm, 0.1 µg/mL protein, primary screen (AID 1182); conditions: fluorescent protein binding, 635 nm, higher = more signal, called active from +8 up or from −8 down
[2] = tested on: XIP peptide (Xip251-270); experiment: compounds binding XIP fragment 251-270 – biochemical, small-molecule microarray, fluorescence 635/667 nm, 0.5 µg/mL protein, primary screen (AID 1183); conditions: fluorescence 635 nm, higher = more signal
[3] = blood-stage malaria parasite viability loss – strain 3D7, DAPI fluorescence, 100 nL, primary screen (AID 1184);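 note: parasites grown inside human red blood cells in medium with human serum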; conditions: P. falciparum 3D7 growth, 3 d, higher = more signal
[4] = molecular target: Homeobox protein Hox-A13 (Mus musculus) (UniProt Q62424); experiment: disruptors of Hoxa13 oligonucleotide interaction – biochemical, fluorescence polarization, labeled oligonucleotide, primary screen (AID 1185); conditions: Hoxa13:DNA binding, 15 min, higher = more signal, called active from +8 up or from −8 down
Chain of Homeobox protein Hox-A13 (Mus musculus) (Q62424 whole entry, looked up): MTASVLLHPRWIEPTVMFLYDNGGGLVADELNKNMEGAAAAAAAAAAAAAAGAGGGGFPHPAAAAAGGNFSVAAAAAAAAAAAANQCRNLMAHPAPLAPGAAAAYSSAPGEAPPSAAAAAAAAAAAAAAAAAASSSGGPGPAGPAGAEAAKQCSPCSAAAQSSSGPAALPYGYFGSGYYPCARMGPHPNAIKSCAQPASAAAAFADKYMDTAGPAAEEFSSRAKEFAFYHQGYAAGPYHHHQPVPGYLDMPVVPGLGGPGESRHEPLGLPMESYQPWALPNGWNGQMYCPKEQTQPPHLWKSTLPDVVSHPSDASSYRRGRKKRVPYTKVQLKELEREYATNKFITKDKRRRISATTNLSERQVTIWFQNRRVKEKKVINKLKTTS

SMILES	composite z-score [1]	composite z-score [2]	z-score [3]	z-score [4]
COC(=O)[C@@H]1CC[C@H](C)[C@@H](c2ccc(C)cc2)N1C(=O)c1ccc(C=NOC[C@@H](O)[C@H]2O[C@@H]3OC(C)(C)O[C@@H]3[C@H]2O)cc1	0.102 (inactive)	0.228	-0.209	-6.03 (inactive)
CCN1C(=O)[C@H]2[C@H]3[C@H](O)[C@H](O)CC(=NOC(C)CN4CCCc5nc(C)c(C)cc54)[C@@H]3CC[C@H]2C1=O (some centres undefined)	0.302 (inactive)	0.148	0.393	-10.2 (active)
C[C@H]1CC[C@@H](C(=O)O)N[C@@H]1c1ccc(C#Cc2ccccc2)cc1	-0.125 (inactive)	0.601	-1.61	-2.16 (inactive)
CON=C(C)CCN1CCCCc2nc(C)c(C)cc21	0.0459 (inactive)	0.49	1.06	-2.24 (inactive)
O=C1[C@H]2[C@H]3[C@H](O)[C@H](O)CC(=NO[C@@H]4O[C@H](CO)[C@@H](O)[C@H](O)[C@H]4O)[C@H]3CC[C@H]2C(=O)N1C[C@@H]1CCCO1	-0.48 (inactive)	0.184	0.656	0.594 (inactive)
CO[C@H]1COC(=O)[C@H](C)COC(=O)[C@@H](OCc2ccccc2)C=C[C@@H]1C	0.277 (inactive)	-0.348	1.25	-0.571 (inactive)
COC(=O)[C@H](C)NC(=O)CCC1CC(OC(=O)NCc2ccc3c(c2)OCO3)CC2(CCCC(COC(=O)NCCCN3CCCC3=O)O2)O1 (some centres undefined)	0.045 (inactive)	0.612	-1.84	-5.61 (inactive)
CC(CCN1CCCc2nc(C)c(C)cc21)=NO[C@H](C)c1cn([C@@H]2COC[C@H]2O)nn1	-0.0434 (inactive)	0.588	0.612	-6.65 (inactive)
CC(=O)OC[C@H]1O[C@H](CC=NOC(C)CN2CCCCc3nc(C)c(C)cc32)C=C[C@@H]1OC(C)=O (some centres undefined)	0.231 (inactive)	0.646	-0.445	-3.74 (inactive)
COC(=O)[C@H](C)NC(=O)CCC1CC(OC(=O)NCc2cccc3ccccc23)CC2(CCCC(COC(=O)NCc3ccccc3)O2)O1 (some centres undefined)	0.0457 (inactive)	0.461	-2.02	-1.39 (inactive)
CCCNC(=O)OC[C@H]1O[C@H](CCON=C2c3cc(OC)ccc3O[C@H](c3cccc(OC)c3)[C@H]2O)C=C[C@@H]1Oc1ccc(OC)cc1	0.328 (inactive)	0.693	0.365	-1.94 (inactive)
